Screening results from PubChem BioAssay.
This is a sample that favours compounds with a hit; in the whole collection about 6.5% have one here.
TGFb inhibitor: qHTS for Inhibitors of TGF-b; 410,000 compounds, 1.2% hits; Potency, µM (top dose mostly 46.1 µM), most hits filed as inhibitors; HepG2 CAGA-GFP TGF-b/SMAD3 reporter, GFP fluorescence, 18 h; TGF-beta stimulated, 500 pg/mL final; note: nearly all actives have a fitted effect of over 65% in size
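HEPG2 CAGA-GFP reporter cells (1000/well, DMEM with 1% FBS) received compounds, then recombinant TGF-beta at 500 pg/mL final for 18 hours at 37 degrees C. Per-cell GFP summed per well was normalised to unstimulated and stimulated DMSO controls before curve fitting.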
IL-1B inflam inh: qHTS for Inhibitors of Inflammasome Signaling: IL-1-beta AlphaLISA Primary Screen | THP-1 LPS/ATP IL-1B secretion, AlphaLISA, 16 h; active compounds read low | activity change, % at 57.5 µM | 360,000 compounds, 4.7% hits; in the data active = activity change below about -50%; inconclusive = mostly about -30% to -49%
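Secreted IL-1B measured by AlphaLISA bead assay after 16 h compound exposure of THP-1 cells; compounds (final up to 57.5 uM) added 1 h before LPS (250 ng/mL) and ATP (1.25 mM) stimulation; lower signal means less secretion.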
Giardia killer: Small Molecules that selectively kill Giardia lamblia: qHTS; Giardia lamblia trophozoite viability; 340,000 compounds, 0.15% hits; activity change, % at 7.66 µM, hits read low; in the data active = activity change below about -80%; inconclusive = between about -30% and that limit;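 note: parasites exposed to compound for two days anaerobically before the ATP read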
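Trophozoites 100 cells/well + cpd; 48 hrs, 37 deg C, anaerobic. ATPLite 1-Step added, 15-30 min RT, luminescence read (ATP-based viability).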
HT1080 IDH1KD tx: qHTS for induction of synthetic lethality in tumor cells producing 2HG: qHTS for the HT-1080-IDH1KD cell line; HT-1080 IDH1 knockdown viability, ATP luminescence, 48 h; Potency, µM (highest dose often 46.1 µM), most hits filed as cytotoxic; 360,000 compounds, 2% hits; AID 686971, 2013
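Using the IDH1-knockdown HT-1080 line run in the same batch and compound series as the NT line, viability after 48 h at 37 °C was determined by CellTiter-Glo luminescence and expressed as % activity.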
HT1080NT lethal: qHTS for induction of synthetic lethality in tumor cells producing 2HG: qHTS for the HT-1080-NT fibrosarcoma cell line; HT-1080-NT fibrosarcoma viability, CellTiter-Glo ATP luminescence, 48 h; Potency, µM (top dose mostly 46.1 µM), actives largely listed as cytotoxic; 360,000 compounds, 1.6% hits;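 note: NT is the 2HG producing partner of a matched IDH1 knockdown line; nearly all actives have a fitted effect of over 55% in size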
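Fibrosarcoma NT cells, 750 per well in 5% FBS RPMI, were exposed to compound for 48 hours. Viability: CellTiter-Glo luminescence.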
HepG2 tox: qHTS for Inhibitors of TGF-b: Cytotox Counterscreen | HepG2 CAGA-GFP viability, ATP luminescence, 18 h | AID 588856, 2011 | Potency, µM (highest dose often 46.1 µM), actives largely listed as cytotoxic | 410,000 compounds, 0.76% hits
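CellTiter-Glo luminescence gave cytotoxicity after 18 hours at 37 degrees C. The cells were HepG2 CAGA-GFP in 1% FBS DMEM, stimulated with 500 pg/mL TGF-beta after compound addition. %Activity was normalised to no-cell wells (complete cell-killing) and DMSO (no toxicity), and curves were fitted and classified.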
Numbers stand for hits; – = inactive; ? = inconclusive; · = no result given; [ ] = another dose, or the depositor's remark. Unless noted, calls come from the whole dose curve; as a rule, active = well fitted curve in the direction sought with a large enough effect; inconclusive = small, poorly fitted or top-dose-only effect, or another doubt; inactive = no such curve, though single readings can be large; an effect the other way counts as inactive or inconclusive.

SMILES | TGFb inhibitor | IL-1B inflam inh | Giardia killer | HT1080 IDH1KD tx | HT1080NT lethal | HepG2 tox
COc1ccc(-c2noc(CSc3nnc(Cc4ccccc4)n3-c3ccc(F)cc3)n2)cc1 | 16µM | · | · | · | · | –
Cc1ccc(O)c(-c2cc(-c3ccccc3[N+](=O)[O-])[nH]n2)c1 | ? | -86.7 | – | – | – | –
CC(C)CN(CC(C)C)CC(O)COc1ccccc1Br (stereo unspecified) | 11.2µM | – | – | ? | ? | 11.2µM
CC(=O)Nc1ccccc1NC(=O)C/C(C)=N/NC(=O)c1ccc([N+](=O)[O-])c(Cl)c1 | – | – | – | – | – | –
Cc1cccc2cc(CN(Cc3cccs3)Cc3nnnn3Cc3ccccc3)c(=O)[nH]c12 | ? | -50 | – | – | ? | –
Cc1cccc(-n2ncc3c(NCc4ccccc4)ncnc32)c1 | ? | – | – | 18.4µM | ? | –
Cn1nc(C(F)(F)F)c(C#N)c1N1CCN(c2ccccc2F)CC1 | – | – | – | – | – | –
Cc1cccc(OCc2n(CC(=O)OC3CC(C)CCC3C(C)C)c3ccccc3[n+]2C)c1 (stereo unspecified) | 16µM | -98 | – | 8.2µM | 18µM | 20µM
COc1ccccc1/C=N/Nc1nncc2ccccc12 | – | – | – | – | – | –
Cc1ccc2nc(-c3cccc(SC4CCCCC4)c3)c(NCc3ccccc3)n2c1 | ? | – | – | – | ? | –
O=C(CCCOc1ccccc1)NCCc1nc2ccccc2[nH]1 | – | – | – | – | – | –
O=C(Nc1ncccn1)c1ccc([N+](=O)[O-])cc1[N+](=O)[O-] | – | – | ? | – | – | –
c1ccc(Cc2nnc(Sc3ccccc3)c3ccccc23)cc1 | ? | -68 | – | 11µM | ? | 20µM
CN(C)CCC(=O)c1cccc(Br)c1 | 14.1µM | – | – | – | – | 11.2µM
Cc1cc(C)c(NC(=O)Cn2c(=O)n(Cc3ccc(C(=O)NCc4ccco4)cc3)c(=O)c3sccc32)c(C)c1 | 10µM | · | · | · | · | –
Cc1ccccc1C(=O)Nc1cc2c(cc1N1CCCCC1)n(C)c(=O)n2C | ? | · | · | · | · | –
COc1ccc2c3n([n+]([O-])c2c1)CCN=C3c1ccc(C)cc1 | – | – | -90 | – | – | –
Nc1ccccc1NC(=O)CCn1c(=S)[nH]c2ccccc2c1=O | – | – | – | – | – | –
Cc1ccccc1C(=O)N=c1ccn(-c2nc3ccccc3nc2NS(=O)(=O)c2ccc(F)cc2)cc1 | ? | – | – | – | – | –
CSc1cccc(NC(=O)C2CCCN(S(=O)(=O)c3ccc(F)cc3)C2)c1 (stereo unspecified) | – | – | – | ? | – | –
COc1cccc([C@@H]2Oc3ccc(Br)cc3C(=O)[C@H]2OC(=O)NC2CCCC2)c1 | ? | -61 | – | ? | – | –
Cc1ccc(C(=O)N/C(=C\c2ccc(-c3ccccc3[N+](=O)[O-])o2)C(=O)NCCCN2CCOCC2)cc1 | ? | – | – | ? | ? | –
Cc1cc2cc(C(c3nnnn3C3CCCC3)N(Cc3cccnc3)Cc3ccco3)c(=O)[nH]c2cc1C (stereo unspecified) | ? | ? | – | 10µM | ? | –
COc1ccc(NC(=S)N(CCCN2CCCC2)Cc2ccco2)cc1 | – | – | – | – | – | –
Nc1nc(CCl)nc(Nc2ccc3ccccc3c2)n1 | ? | -98.9 | – | 8.2µM | 2.06µM | –
SMILES | TGFb inhibitor | IL-1B inflam inh | Giardia killer | HT1080 IDH1KD tx | HT1080NT lethal | HepG2 tox
S=C(N/N=C/c1ccc(Cl)c(Cl)c1)Nc1ccccc1Cl | – | – | – | 8.2µM | 15µM | –
COc1cc2c(NC3CCN(C)CC3)nc(N3CCCN(C)CC3)nc2cc1OCCCCN | ? | · | · | · | · | –
COc1cc2c(cc1OC)CN(CCC(=O)c1ccc(Br)cc1)CC2 | ? | – | – | 23µM | 26µM | –
CCOC(=O)C1=C[C@@H](C(C)(C)C)N(S(=O)(=O)c2ccc(C)cc2)[C@H]1c1ccc(Cl)c(Cl)c1 | ? | – | · | 15µM | 15µM | –
Cc1ccc(F)c(NC(=O)/C(C#N)=C(\O)c2ccc(C(C)(C)C)cc2)c1 | 12.6µM | – | – | ? | – | 12.6µM
COc1ccc(CCNC(=O)c2ccc(CSc3ccccc3)o2)cc1 | – | -58.6 | – | – | – | –
COc1ccc(Cc2nnc(SCC(=O)N3CCN(c4ccccc4)CC3)o2)cc1 | – | – | – | – | – | –
C[C@H]1CN([C@@H](C)CO)S(=O)(=O)c2ccc(C#CC3CC3)cc2O[C@H]1CN(C)C(=O)c1cccnc1 | – | – | · | – | – | –
O=C(c1cn[nH]c1)N1CCc2c([nH]c3ccccc23)C1c1c(F)cccc1Cl (stereo unspecified) | ? | -52.5 | – | – | ? | –
O=c1c([N+](=O)[O-])cc(C(F)(F)F)cn1Cc1c(Cl)cccc1Cl | – | – | -91 | – | – | –
Cc1ccc2[nH]cc(C(O)c3c[nH]c4ccc(C)cc34)c2c1 | 10µM | · | · | · | · | –
CCN(CC)CCn1c(=N)n(CC(O)COc2cccc(C)c2)c2ccccc21 (stereo unspecified) | ? | -67 | – | 21µM | ? | –
Clc1ccc(-c2nnc(NCCN3CCCC3)c3ccccc23)cc1 | – | ? | – | – | – | –
CCOC(=O)N1CCN(Cc2nc3cc(NC(=O)c4ccc(OC)cc4)ccc3n2C(C)C)CC1 | ? | · | · | · | · | –
NC1=NC(=Nc2cccc(S(=O)(=O)N3CCOCC3)c2)c2ccccc21 | ? | -59.6 | – | – | – | –
COc1ccc(CCNCCC(c2ccccc2)c2ccccc2)cc1OC | ? | -54 | · | – | – | 13µM
CCN(CC)C(=O)COc1ccc2c3c(c(=O)oc2c1C)CCCC3 | – | ? | – | – | – | –
C=CCN1C(=O)S/C(=C/c2ccc(Sc3nc4ccccc4[nH]3)o2)C1=O | 20µM | – | – | ? | – | –
C=CCn1c(SCc2ccc(Br)cc2F)nc2cc(C(=O)O)ccc2c1=O | – | – | – | – | – | –
COc1ccccc1N1CCN(S(=O)(=O)c2c[nH]c(=O)[nH]c2=O)CC1 | – | – | – | – | – | –
C=CCC[C@@H](Cc1ccc(F)cc1)C(=O)OC[C@@H](Cc1c[nH]c2ccccc12)NC(=O)[C@@H](CC=C)CC(=O)NCCO | ? | -65 | – | – | – | –
CC1CCN(S(=O)(=O)c2nnc(NC(=O)c3cccc(Br)c3)s2)CC1 | 4.47µM | · | · | · | · | –
Cc1cc(-n2c(SCc3ccccc3F)nc3n[nH]c(C)c3c2=N)ccc1Cl | – | – | – | 21µM | ? | –
